In all, about 33,000 sequences were measured (“E-score (-0.5 to 0.5)”: median about -0.021, highest 2% from about 0.32 on). Many of the other results were omitted from the sample, so the highest values are more common in it than they were.
Target: T1, Zap1 (UniProt P47043)
T1 sequence: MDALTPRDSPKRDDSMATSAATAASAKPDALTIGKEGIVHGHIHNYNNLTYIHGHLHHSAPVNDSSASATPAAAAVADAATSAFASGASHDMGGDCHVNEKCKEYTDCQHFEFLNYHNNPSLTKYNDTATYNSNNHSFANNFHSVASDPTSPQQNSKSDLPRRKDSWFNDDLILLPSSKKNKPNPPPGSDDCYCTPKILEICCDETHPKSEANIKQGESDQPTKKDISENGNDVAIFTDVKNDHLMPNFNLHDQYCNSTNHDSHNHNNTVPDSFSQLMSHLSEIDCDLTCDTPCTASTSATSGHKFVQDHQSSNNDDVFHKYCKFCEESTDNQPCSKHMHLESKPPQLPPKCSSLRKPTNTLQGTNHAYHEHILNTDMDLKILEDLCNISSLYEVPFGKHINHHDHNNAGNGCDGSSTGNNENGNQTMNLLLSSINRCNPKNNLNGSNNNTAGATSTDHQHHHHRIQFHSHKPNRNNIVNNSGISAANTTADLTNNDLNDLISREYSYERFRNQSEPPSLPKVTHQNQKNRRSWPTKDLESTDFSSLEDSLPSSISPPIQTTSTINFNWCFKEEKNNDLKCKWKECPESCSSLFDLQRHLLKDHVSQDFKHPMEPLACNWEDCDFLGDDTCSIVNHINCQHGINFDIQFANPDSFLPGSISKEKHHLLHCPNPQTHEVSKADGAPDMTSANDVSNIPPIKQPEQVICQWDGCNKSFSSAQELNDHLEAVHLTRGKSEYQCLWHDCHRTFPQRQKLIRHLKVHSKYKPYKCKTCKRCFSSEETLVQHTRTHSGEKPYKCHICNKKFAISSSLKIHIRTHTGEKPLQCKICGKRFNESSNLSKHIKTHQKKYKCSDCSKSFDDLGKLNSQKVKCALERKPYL
Assay: PBM E-score (8-mer binding enrichment) (E-score (-0.5 to 0.5)); higher = stronger / more preferred TF binding
Conditions: protein concentration: 200 nM; construct: GST-full length
Experimental: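 Universal 'all 10-mer' protein binding microarrays (Agilent AMADID 015681) probed with GST-tagged S. cerevisiae TFs (full-length or DBD) made by in vitro transcription/translation (PURExpress), about 100-200 nM. Bound TF was detected with fluorescent anti-GST. Each ungapped 8-mer (which stands for itself and its reverse complement) is scored by the PBM enrichment score (E-score), a modified Wilcoxon-Mann-Whitney statistic from -0.5 to +0.5, computed with the Universal PBM Analysis Suite. Scale: above 0.35 generally sequence-specific binding.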

Sequence	PBM E-score
ACTTTAGC	-0.16
CGGCTGAC	-0.193
ATAACAGC	-0.0193
GTCTTAGA	0.0182
GTAACAAC	0.234
GGGGTCAA	0.266
CACCTTTC	0.0949
AGTGGTCA	0.197
GCCTAACC	0.125
ATAAACCA	0.121
CAACCAAA	0.213
CTGAAGCC	-0.31
CACAACAA	0.0567
CGAAGCAG	-0.165
TAACCTAA	0.399
AAACCTAC	0.194
AAGGGTTG	0.441
CCAGATGA	-0.0669
ACTGCGCA	-0.0699
AAGGTTCC	0.317
AAATGGGA	-0.0864
AGGGGTGA	0.219
TAACCGAA	0.319
ATAGTTGG	-0.0799
GAGGGTAA	0.264

Sequence	PBM E-score
CAACTGTC	-0.0568
AAAAGGTG	0.173
GGGTTACC	0.463
TACCATAA	0.367
AATCTCGC	-0.0495
AGGGTTCA	0.146
GTAGGGAA	-0.112
AGAACCAC	0.285
CGCCTCAA	-0.107
ACCTAGGA	0.159
AGGTGACC	0.393
GTCAGAAC	0.0394
ACACTGAA	0.111
CGGGTATC	0.252
CCAGAAGA	-0.0769
AACGTTAC	0.111
CACCTGTA	-0.0421
GTACCTTA	0.265
CCGAGAAA	0.187
CTGATGGA	-0.254
AGAACCGG	-0.0565
GCATCCAA	-0.203
CCCAACCA	0.123
CGAACACA	0.085
GACCCAAA	0.299

Sequence	PBM E-score
ACTGAATA	-0.0283
TACCGCGA	0.328
ACCGGTTG	0.119
GAGCGTAC	-0.162
AAAGGGAA	-0.0936
CCCCTAAG	0.158
GGTAACCA	0.461
GTTACAAC	0.291
CAACCCAA	0.272
GCCATAAC	0.12
CAAGGTCA	0.386
AGAGATTA	-0.0587
AACCTAAA	0.356
CACCCTAA	0.369
TACGAATA	0.197
ACCTGACT	0.143
AGCACCCA	-0.0894
GGGGGGTA	-0.0438
CAAAGGTG	0.0139
GCACCTTA	0.112
AGGTTAGC	0.23
TACCTACA	0.137
GCAGGCTA	-0.25
CAGGTAAA	0.133
CCGGTACA	0.149

Sequence	PBM E-score
AACTGTTC	-0.0321
CCTCAGAA	-0.0154
AGACCCTG	0.253
GAGTAGGA	-0.289
ATAGGTTG	0.16
ACACTGGC	-0.0599
ATTTGTCC	-0.0674
GGTATCAC	0.0481
CGTAACTA	0.0577
TCTCGCCA	-0.206
TACCTAGA	0.163
ACGTCGTA	-0.287
CTTTTAAC	0.0885
AGGTTATC	0.463
AAGTTGCG	0.0515
GTACCCGA	0.184
CCCCTCGG	0.34
ACCTATCC	0.152
ATGGTTAA	0.357
GCACCAAC	-0.00297
ACTCCTTG	0.0145
CCCTTGAA	0.102
AGAGGGTA	0.29
GGTGGTAA	0.274
CGGTTGCA	-0.0132

Sequence	PBM E-score
GCCAGCAC	-0.171
AATAACCC	0.466
ACTAACTG	0.126
CCATCAAA	0.0846
AGGGTCAG	0.24
CTGGTTTC	0.124
GCAGATGC	-0.337
CGGGTAAC	0.351
CCAAGTTA	0.0627
ATACCTCG	0.338
CCTCTGTC	0.0337
ATTGTGGC	0.0557
GGATAACC	0.436
AAGGTATC	0.255
CACGGTTC	-0.13
GCCGCATA	0.102
ACAGTATG	0.0365
CGTTGTTA	0.102
CTTAATCC	-0.131
AGTTGTGA	0.193
CACCCGGG	0.129
AACCACAA	0.34
CAATAACA	0.0373
GGGGTCAC	0.428
ACCCTAGT	0.411

Sequence	PBM E-score
ACTGCTTC	-0.175
CTAGGGAC	-0.0705
TTGCTAAA	-0.0992
ATCCCTTA	0.0364
ACCCCCAT	0.0539
ATTATACA	0.0605
AACTAACA	0.153
AACCCTTC	0.424
AGCGGTTC	0.164
GAAGGTCA	0.232
AGGTTATG	0.475
ATCCTTCC	-0.306
CAGTACCG	0.104
ATGGTACA	0.08
CCACAGCC	-0.17
ACCCCTGA	0.28
ATCTGAGG	0.094
CTGACCTC	0.194
TCTCTTCA	-0.139
ACGGTTGC	0.117
AAAAGCAG	-0.0944
GACCCACC	0.245
AAAAGTCG	-0.033
ATTACCTA	0.216
ACCCCTTG	0.279

Sequence	PBM E-score
CCTAGCGC	-0.0463
CCGGAGGA	-0.228
AGGGTGGA	0.163
ACGAGTTA	0.0684
CTGGGTAC	0.305
GCGTACCC	0.106
TCCACCCA	-0.233
GCACTGAA	-0.136
ACCCCTAA	0.278
ACCCTCGA	0.143
CGTTATAA	0.247
AGGGTACG	0.296
CCCAAGAC	-0.045
TAACCTCA	0.418
AGTACTTC	0.148
AAAGTGGA	-0.0378
ATAACCAC	0.46
CCACCTTA	0.342
AATGAATG	0.0096
CTGTAACA	0.00661
AAACCTTG	0.0789
CCCTTAAG	0.335
GACACACA	0.028
TACCGATA	0.102
AATAACAC	0.107

Sequence	PBM E-score
CATAGATG	-0.173
GGTAACGA	0.294
ACGTTATA	0.137
GGTTTGTA	0.119
ACAGATCA	0.0477
AGAACCTA	0.0497
GACCTCTC	0.203
AAGGTCAT	0.444
ACCCCACC	0.419
GTGACCCA	0.389
ACACTTAT	-0.101
AAACCCCT	0.188
AAGGTAAG	0.0248
CGCATACG	-0.12
GACAAACC	0.124
GCCCTATA	-0.144
CAGGAGGG	0.143
AAGGGTTC	0.339
AGTACTGG	-0.141
AGTCACGA	0.0207
ATGAGGTG	0.0386
GTGATTTA	0.193
AGGTTAAG	0.383
ATATATAA	0.249
AGTTGGTC	0.0383

Sequence	PBM E-score
CGGGTATA	0.317
AACCTACT	0.135
AGGGGTCG	0.0682
GTAGGGAC	-0.0704
ATCTTATG	-0.00019
CCAAAAAG	0.248
GATGGTTA	0.392
AACCTATA	0.374
GATGACCA	0.129
CTATAACA	-0.0126
AAACGTAG	-0.0378
AAAGGGTT	0.396
ATGGTTGC	0.0738
GGTTATTA	0.438
AGTTCAGG	0.0101
GCTTCAAC	0.00654
GCAAGGTA	0.265
AGGTCATA	0.347
ACCCAGCA	0.0307
AAGAGCAG	-0.247
ATTGAATG	0.113
GACCAGTA	0.0618
CACTACGC	-0.163
AATAACGA	-0.036
ACTCTCGG	0.0208

Sequence	PBM E-score
AGATACCA	0.137
AGGTTAAT	0.315
AGCTAAAC	-0.144
TGCTCGAA	-0.0246
ACCCTGCC	0.186
ATCTCGTA	-0.0363
AAGGTCCT	0.123
ACCTTTAT	0.352
ACGTAAGG	-0.112
GGTTGTTA	0.355
ATGGTATC	0.183
ACGGTCAT	0.359
AGCCACAA	0.153
AATAACAG	0.118
GGGTAACA	0.334
AGGTTAGG	0.348
CCAACTGC	-0.165
AGCAACCG	-0.0288
ATAAGGTC	0.184
GGTCATGA	0.346
AAGTAACT	-0.0363
CCGAGCAC	-0.0385
CTCAGCAG	-0.129
ACCCCCTG	-0.07
GAGTCACC	0.0467

Sequence	PBM E-score
CTTACCAA	0.0782
CCTTAAGG	0.411
ATGGCCAG	0.268
CGCCCATC	-0.171
TACCTTGA	0.337
CCCAAGGG	0.326
GACCTATA	0.295
CATAACTA	0.18
AGCACCCG	0.125
AAGGTTAA	0.415
AGGCTGGA	-0.23
ACCCCTTA	0.344
AGAGGTCG	0.304
AACCTCTT	0.397
ACTCACCC	-0.0932
CGTTAGTA	0.0365
AAAACCCC	0.276
ACCCAAAA	0.345
AACCCACC	0.343
CGGGATCC	-0.0153
AAATTCCT	-0.0586
ACATTTGC	-0.00108
CATAACGG	-0.0515
AGCGTCTA	-0.214
GTGAATTA	0.206

Sequence	PBM E-score
GAAACCGC	0.15
TATGTGGA	-0.0214
ACCTTTCA	0.257
ATGACCCG	0.269
AACCAGAT	0.142
CAGGGTGA	0.313
CTGCGCAG	-0.325
ATGGGCGG	-0.125
TAACCACA	0.417
GTGGTTTA	0.213
GCAATGCC	-0.104
CTGGTACC	0.286
GAAACCCA	0.246
ACAGTAGG	-0.209
ACCTTTCT	0.372
CAGTACAG	0.091
CTAACCGC	0.223
ACTATGGC	-0.0314
ACCCGTAA	0.333
GGAAGGCA	-0.191
GACAGTCA	-0.217
AGGGTGTC	0.304
AGGGTCAT	0.449
AGCACCCT	0.317
CCGGGTTA	0.388

Sequence	PBM E-score
AAACCCTC	0.175
ACAAAGGG	0.0567
AACTACCA	0.179
CACCCCTC	0.239
AACCCTTA	0.457
AAAGGGGC	-0.00977
AAAAAGGG	0.243
CGCTTTGA	0.0708
CCCTTGAC	0.193
CCCCTCAA	-0.068
GCTCGAGC	-0.169
CCGCGCGG	0.332
CCCTCTGA	0.0399
CCCTGCGG	0.292
ACCCTTAC	0.29
CTACCCGC	0.244
ATGGGTAA	0.242
ATGTGAAG	-0.00714
AGGACCAG	-0.0376
ACACCTAA	0.0902
ACCTAGGC	-0.26
AACGGTCA	0.324
AGACAACC	0.31
GATAACCA	0.426
AAGAACTC	0.0396

Sequence	PBM E-score
CGTACTTC	-0.125
GGTACCAC	0.362
AGGGTCAA	0.416
GGGTAGTA	0.219
AAGTGGCC	0.0931
CCTCTTCC	-0.127
AAGCACTC	-0.146
AAAAGGTC	0.367
ATACGGCA	0.0784
AAGACCCC	0.323
CGCTATCA	-0.078
GAAACATA	0.318
CATAACCA	0.462
CCCATAAG	0.236
TGTTAAAA	0.0204
CGTTGGTC	-0.0765
CGTTGGCC	-0.138
GAGGTTGA	-0.00385
ACGTTAAA	0.101
GAGGTAGC	0.0662
GATAAACC	0.21
CTGTTACC	0.248
ATACCGCA	0.0517
CCCACCCG	0.324

Reference: the supplement of paper PMC3334620
